In this experiment the test system is VDR:RXRa (NR concentration 270 nM, RXRa partner concentration 90 nM). As to the kind of experiment: PBM binding z-score (relative to random genomic background probes); higher = stronger binding; sequences stand for … in GC…GCGATTGACAGCGTAGAATGAAGG
The protocol: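 Protein-binding microarray (Agilent 4x180K custom design, double-stranded 60-nt probes: 5' GC cap, 34-nt variable region, 24-nt constant primer region; full probe sequence given). Purified or IVT nuclear receptor:RXRα heterodimers (3:1 NR:RXRα, mostly 270:90 nM) or homodimers were incubated for 1 h in PBS with 2% milk and no ligand, then detected with Alexa488 antibodies. Fluorescence from o1-orientation probes (~5 replicates averaged) was converted to z-scores against 500 random hg19 background probes. Variable regions are seed direct-repeat (DR0–DR5) sites, all their single-nucleotide variants and half-site ablations.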
Consider GCTAGTTGGTCAGTAAAAGGTCACACAGCGGTCG, for which the PBM binding z-score is 3.95.

TCGAGTCGGTTAGTCGGGGCATTCAGCCAACATA: the PBM binding z-score was found to be 0.217.

Turning to TCATATAGGTAAACAGGGGAAAGTCCGTAAGTTA, the PBM binding z-score came out at 1.06. In the case of TCGAGTAGGTTAGGGGCAGTCAGAATGGCGTCGA it was 0.0468; in that of ATACCCAGGTGATCGTGAGGTCGTTGATACTAAC, 2.51. Regarding GCATATAGGTAATACAAGGTAAAAGTCCGATTGT, the PBM binding z-score stood at 0.085. As for CCGACTGGGGCAGATAGGTTACCATACCATCCGG, the PBM binding z-score is -0.389. In turn, ATCTCTAGGTAACCAAGTTCAGGGAATGCCGAAC registered a PBM binding z-score of 3.85.

Take CGAACTAGGTCATCCAGGACAGAGAATACATTGA: the PBM binding z-score was 4.48. Sequence CTCGAAAGGTCGTGCTCAGGTGACTATACCAAAC yielded a PBM binding z-score of 3.53.

The sequence CGAACAAGGTCAAGGACAGTGAATCTCCGCACGC showed a PBM binding z-score of 4.11.

Regarding CAAACTAGGTCACCGGAAGGTAAAAGTCCGCATG, the PBM binding z-score was 2.84. CCTTATGGGTCACTCCAGGTTATAGCATCGGAGT: the PBM binding z-score worked out at 3.33. Turning to TAGCCTAGGTCATGGCCCAGTATACCACGCGAAC, the PBM binding z-score was 2.25. For the sequence CCAGACAGGTGAGTAGGTAACTCAGCCTCGATTA, the PBM binding z-score is -0.168. As for ATCGAAATGTCGACGAGGTGAGTATACACCGTTT, the PBM binding z-score stood at 0.509. With GGAACGAAGGCATTCGAGTTGATAGCATGGCGAT the figure was -0.337; with TCATATAAGTAATACAGGTGAAAGTCGGCATCTA, 1.16.

TCTAGTAGGTTACCAATGGGGCATTCAGCTTTCT gave a PBM binding z-score of 0.81. On to CCTAATGGGCCAAAAAGGTCATTGATGCCGATAA, for which the PBM binding z-score was 5.11. As for CATACAGGGTCAGCTAGGCCAGAGTTGGGACGGC, the PBM binding z-score was 3.74. In turn, TATATAGGGTCAAAGGCCAGAGTACGAATGTCGA registered a PBM binding z-score of 4.75.

Consider ATCTCTAGCTAACCAAGTTCAGTGAATGCCGAAC, for which the PBM binding z-score stood at 1.42.

Take CCTAGTTGGTCAGGAGGTCAGACACCGGATATGA: the PBM binding z-score was 2.22. In turn, CCTAGAAGGCCAGGGTCACTCAAGCATTTCGCTT registered a PBM binding z-score of 2.94.

Take TAGCCTAGGTCATCGGGCCAGTATAGTACGCATC: the PBM binding z-score is 2.24. AGAACGAGGGTAATGAGTTGATAGCACGGGTGGC had a PBM binding z-score of 3.47. CCTTACGGGTCACTGACAGGGTATAGCATTTGGA displayed a PBM binding z-score of 3.15. In the case of TAGCCTTGGTCATGCGGGCCAGTATAGTGTCGGC it was -0.724; in that of CCAGACAGGTGAGAAGGTAACACAGCCTCGATTA, 0.086; in that of CCGACTGGGGCAAAGTTACCATAACGCACAGCCA, -0.545. Turning to AGAATGAGGTTATACGTATATCAGGGAAGAAAGT, the PBM binding z-score was determined as 1.69. Sequence TCTCGAAGGACACGAAAGGTCAGAGCTCGACATC registered a PBM binding z-score of 3.06.

CAAACTAGGTCAAGGCCAAAGTCGGTTTGTGCCA yielded a PBM binding z-score of 1.84. For the sequence CGTCCAAGGTAAGCAGGTCAGTGAAAGCGACGTG, the PBM binding z-score is 0.00518.

TCATATAGGTAATACAGCTGAAAGTCGGCATCTA returned a PBM binding z-score of 0.891. With CCTTACGAGTCACTGACAGGTTATAGCATTTGGA, the PBM binding z-score was determined as 1.06. Consider CCAGACACGTGAAAGGTAACTCAGTCTGGTACGC, for which the PBM binding z-score is -0.114. Turning to TCTCGGAGGACACGAACGTCAGAGCTTTCCAGAG, the PBM binding z-score was -0.0912. Turning to TCTGGTAGATCAAAGGTTAAGAAAGCCGAAGCCT, the PBM binding z-score is 1.48.

The record behind these values is the supplement of paper PMC6555819.
